Test system: Scedosporium aurantiacum CBS 136046
Assay: growth inhibition relative to DMSO control (OD600); higher = more antifungal activity, active = 80 or more; extreme values may be limits of the assay
Conditions: 5 µM; 72 h; 37 °C
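Also: conidia screened in RPMI 1640 medium under 5% CO2, growth read by spectrophotometer, medium with 0.5% DMSO serving as the untreated reference.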

Growth inhibition, inactive:
O=C(c1nc2c(C(F)(F)F)cc(C3CC3)cn2c1Cl)N1CCN([C@H]2CC[C@H](O)CC2)C(=O)C1 4.91%, Cc1cc(O)c2c(c1)C(=O)c1c(I)c(O)c(I)c(O)c1C2=O 2.05%, Nc1nnnn1CCOc1c2[nH]c3ccc(Cl)cc3c2cc2c1[nH]c1ccc(Cl)cc12 49.3%, CCc1cc(O)c(Oc2cccnc2N)cc1F 12.4%, O=[N+]([O-])/C(Br)=C/c1ccc(Br)o1 0.879%, O=C(NCc1ccccc1Cl)c1cnc2ccccc2n1 10.6%, CC(C)(C)NC(=O)N[C@H](C(=O)N1C[C@H]2[C@@H]([C@H]1C(=O)NC(CC1CCC1)C(=O)C(N)=O)C2(C)C)C(C)(C)C (stereo partly drawn) 10.8%, O=c1[nH]cnc2c1ncn2[C@H]1CC[C@@H](CO)O1 10.6%, O=c1oc2ccc(Br)cc2cc1CSc1ncc[nH]1 18.7%, NCC(=O)Nc1ccc(-n2nc(C(F)(F)F)cc2-c2ccc3c(ccc4ccccc43)c2)cc1 25.5%, Clc1cc2nc(C3CCNCC3)n(Cc3ccc(CNCCc4c[nH]cn4)cc3)c2cc1Cl 16.1%, Nc1nc(NC2Cc3ccc(F)cc3C2)nc(N2CCCCC2)n1 (stereo not drawn) 45.3%, NC[C@H]1O[C@H](O[C@H]2[C@H](O)[C@@H](O[C@H]3O[C@H](CO)[C@@H](O)[C@H](N)[C@H]3O)[C@H](N)C[C@@H]2N)[C@H](N)C[C@@H]1O 15.5%, CC(C)c1ccc(COc2cccc(-c3cc([S+](C)[O-])c(C#N)c(=O)[nH]3)c2)cc1 (stereo not drawn) 0%, O=C(NCc1cccc2ccccc12)c1cccs1 0%, Nc1nc2c(ncn2/C=C2/CC2(CO)CO)c(=O)[nH]1 1.28%, CCc1nc2ccc(Cl)cn2c1C(=O)NCc1ccc(N2CCC(c3ccc(OC(F)(F)F)cc3)CC2)cc1 21.8%, OCCC#Cc1nc(-c2ccc(F)cc2)c(-c2ccncc2)n1CCCc1ccccc1 13.8%, O=C(NC(=O)N1CCCc2ccccc21)c1ccc(Cl)cc1Cl 3.05%, CCC(C)NCC(O)Cn1c2ccc(Cl)cc2c2cc(Cl)ccc21 (stereo not drawn) 25%, Cc1ccc(C)c(OCCCCCCN2C[C@H](O)[C@@H](O)[C@H](O)[C@H]2CO)c1 15.9%, CCOc1noc2cc(OCCC3CCN(c4ccc(C)nn4)CC3)ccc12 37.3%, COc1cc(NS(=O)(=O)c2ccc(C)cc2)c2ncccc2c1 27.9%, O=C1c2cccc3cccc(c23)C(=O)N1CC1CO1 (stereo not drawn) 19.8%, Nc1cc(N)c2nc(-c3ccccc3)c(Nc3ccc(F)cc3)nc2c1 0.18%, O=P(O)(O)C(CCCc1cccc(Oc2ccccc2)c1)S(=O)(=O)O (stereo not drawn) 2.84%, O=S(=O)(Nc1cccc2cccnc12)c1ccccc1 13.6%, Nc1nc(C(F)(F)F)cc2c1[nH]c(=O)n2Cc1ccccc1 18.8%, O=C(O)c1ccc(-n2nc(-c3ccccc3O)nc2-c2ccccc2O)cc1 0.0499%, O=C(O)C(Cc1c[nH]c2ccccc12)N1C(=O)c2ccccc2C1=O (stereo not drawn) 19.9%, COc1ccc(CNC(=O)C2CCN([C@H](C)c3cccc4ccccc34)CC2)cc1 9.67%, Oc1cccc(C(Nc2nccs2)c2ccc3cccnc3c2O)c1 (stereo not drawn) 5.56%, COc1cc(Cc2cc(N)nc(N)n2)cc(OC)c1OC 11.7%, Cc1nc2ccc(Oc3ccccc3)cc2c2c1CCN2CCc1ccccc1 54.5%, N#CCN1C(=O)COc2cc(F)c(N3C(=O)c4ccccc4C3=O)cc21 0%, Clc1ccc(Cn2c(CN3CCCC3)nc3ccccc32)cc1 15.5%, CCCNc1ccc(S(=O)(=O)Nc2cc(C)on2)cc1 0.262%, CC(C)(C)c1cc(C(=O)/C(C#N)=N/Nc2cccc(Cl)c2)no1 35.3%

— the supplement of paper PMC9897528
